CYP2C19 act: human CYP2C19 activators, primary screen, biochemical, luminescence. 96,000 tested, under 10 active. Cytochrome P450 2C19 (Homo sapiens), P33261. AID 1025, 2008. recombinant CYP2C19, luciferin-H EGE luminescence; hits give high values; 0 = fully inhibited enzyme, 1 = untreated enzyme. activation factor at 5 µM;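 active means activation factor of at least 2 at 5 µM in the primary screen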;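 further: 0 = wells with 2.5 mM tranylcypromine and 1 = vehicle-only wells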
Target sequence (P33261 whole entry, looked up): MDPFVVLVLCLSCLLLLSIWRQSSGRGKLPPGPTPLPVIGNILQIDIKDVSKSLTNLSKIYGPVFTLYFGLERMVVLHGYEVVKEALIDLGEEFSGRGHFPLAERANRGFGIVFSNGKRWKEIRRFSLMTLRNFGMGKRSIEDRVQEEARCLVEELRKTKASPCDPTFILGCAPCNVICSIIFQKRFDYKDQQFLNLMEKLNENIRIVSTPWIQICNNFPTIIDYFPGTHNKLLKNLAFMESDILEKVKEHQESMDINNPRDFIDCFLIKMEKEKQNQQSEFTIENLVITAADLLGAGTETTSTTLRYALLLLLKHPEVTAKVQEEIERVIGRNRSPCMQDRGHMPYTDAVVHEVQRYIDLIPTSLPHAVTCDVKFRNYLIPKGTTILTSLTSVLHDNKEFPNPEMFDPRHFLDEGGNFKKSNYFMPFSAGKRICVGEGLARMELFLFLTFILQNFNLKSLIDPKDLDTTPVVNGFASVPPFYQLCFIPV
MRP resist rev: reversal of MRP1-mediated doxorubicin resistance, primary screen, H69AR cells, doxorubicin co-treatment; H69AR cells + 2 uM doxorubicin, CellTiter-Glo, 72 h; differential viability (reversal), % at 10 µM; 85,000 tested, 0.04% active; AID 602, 2007;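 active means viability drop by adding the cancer drug above about 55%, with treated viability meeting a 40% cutoff, limit read from the data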;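 further: viability without doxorubicin minus viability with 2 µM doxorubicin for each compound; larger differential means the compound sensitizes cells more to doxorubicin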
CYP2C19 inhib: blockers of cytochrome P450 2C19 activity – biochemical, luminescence, ADME assay, primary screen; 96,000 tested, 21% active; P33261; inhibition, % at 5 µM; CYP2C19 Supersomes, luciferin-H EGE luminescence, 30 min;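 active means CYP2C19 inhibition above a set limit at 5 µM in the primary screen, cut at about 50% in these data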;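 further: plate controls were negative control wells for no effect and 2.5 mM tranylcypromine positive control for full effect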
CYP2C9 inh: blockers of cytochrome P450 2C9 activity – biochemical, luminescence, ADME assay, primary screen; inhibition, % at 5 µM; CYP2C9 Supersomes, luciferin-H conversion; AID 777, 2007; 96,000 tested, 20% active;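 active means blocking of liver enzyme CYP2C9 beyond about 50% at 5 µM, limit read from the data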
MRP1 act: H69AR viability gain despite doxorubicin, primary screen, MRP-1 activator project, H69AR cells, CellTiter-Glo; viability increase, % at 10 µM; viability rescue; 140,000 tested, 0.61% active;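 active means viability gain under doxorubicin at or above a set limit, the compound median plus 3 SD, cut at about 4.7% in these data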;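 further: MRP-1 overexpressing cells given doxorubicin 25 µM after compound pretreatment; 18-22 h compound pretreatment then 72 h with doxorubicin before readout; 0% = doxorubicin-only wells and 100% = vehicle-treated cells without doxorubicin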
CYP2C9 activ: human CYP2C9 activators, primary screen, biochemical, luminescence. recombinant CYP2C9, luciferin-H conversion; hits give high values; factor 1 = untreated enzyme, 0 = blocked. activation factor at 5 µM. 96,000 tested, 1.4% active;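 active means activation factor of 2 or more for CYP2C9 at a 5 µM dose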;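 further: 0 = sulfaphenazole-blocked wells and 1 = vehicle-only wells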
The depositor's hits bear a star; · = not tested or not shown. The list is not random: actives were taken first. Their share in the collection is about 21%.

SMILES	CYP2C19 act	MRP resist rev	CYP2C19 inhib	CYP2C9 inh	MRP1 act	CYP2C9 activ
Clc1ccc(C[n+]2csc3ccccc32)cc1	·	·	·	·	-4	·
O=C(CCl)NCc1c(Cl)cccc1-n1cccc1	0.8	·	16	-1	-3	1
Cc1cccc(C2CC(c3ccc(Br)cc3)Nc3nc(N)nn32)c1 (stereo unspecified)	0.2	-19	77*	48	-2	0.5
O=C(CCS(=O)(=O)c1cccs1)N1CCCC1	1	15	-4	14	0	0.9
COc1ccc(NC(=O)Nc2ccc(Cc3ccncc3)cc2)cc1OC	0.2	·	77*	78*	-4	0.2
COc1ccc(NC(=O)C(C)SCc2ccccc2)cc1OC (stereo unspecified)	·	·	·	·	0	·
Cc1cccc(C(=O)NCc2nnc3c4ccccc4c(-c4ccccc4)nn23)c1	·	·	·	·	0	·
CC(C)OC(=O)c1c(F)c(F)c(N2CCOCC2)c(F)c1F	0.5	12	51*	-2	2	1
NC(=O)CSc1nc2cc3c(cc2c(=O)n1CCCC(=O)NCc1ccc2c(c1)OCO2)OCO3	0.9	·	7	74*	-2	0.3
COc1ccccc1C(=O)N/C(=C/c1ccc(Br)cc1)C(=O)NCC(=O)O	0.6	·	37	26	-3	0.7
Cc1ccccc1-c1cc(-c2ccccc2O)n[nH]1	0.1	-30	93*	96*	-5	0
COC(=O)CNC(=O)CCCCC(=O)NCC(=O)OC	1.1	·	-14	-14	0	1.1
COCCOc1cc(Nc2nnc(C(F)(F)F)s2)c(Cl)cc1Cl	0.3	-16	66*	92*	-1	0.1
Cc1ccc(CNC(=O)c2oc3ccc(S(=O)(=O)N4CCC5(CC4)OCCO5)cc3c2C)cc1	0.6	-6	44	65*	0	0.3
COc1cccc(NC(=O)N(CCCN2CCOCC2)C(C)c2cc3ccccc3o2)c1 (stereo unspecified)	0.5	-26	46	52*	-3	0.5
CCOC(=O)c1ccc(S(=O)(=O)Nc2ccc3cn[nH]c3c2)cc1	0.8	-6	16	94*	-2	0.1
O=C(Cc1ccc(Cl)cc1)Nc1cccc(-c2nnc(-c3ccco3)o2)c1	0.2	·	80*	78*	-4	0.2
O=C(NCCc1ccccc1)c1cc(S(=O)(=O)N2CCOCC2)ccc1F	0.9	·	6	54*	0	0.5
CC(N)(Cc1ccc(O)cc1)C(=O)O (stereo unspecified)	·	-7	·	·	·	·
CCCCC(=O)Nc1cccc(NC(=S)NC(C)=O)c1	·	·	·	·	-2	·
CN(C(=O)C1CCN(S(=O)(=O)c2cccs2)CC1)C1CCCCC1	0.9	7	13	-5	-1	1
Cn1c(NC(=O)C(C)(C)Oc2ccc(Cl)cc2)cc(=O)n(C)c1=O	0	10	98*	25	-3	0.8
COc1ccc(OC)c(C(=O)c2ccc(C(=O)N3CCCCC3)cc2)c1	0.9	5	13	73*	-4	0.3
COC(=O)CN1C2(C#N)CCCCC2CC2CCCCC21C#N (stereo unspecified)	1.2	-4	-16	-20	-3	1.2
CN1CCN(c2ccccc2NC(=O)c2ccc(OCc3ccccc3)cc2)CC1	0.5	·	48	40	-3	0.6
SMILES	CYP2C19 act	MRP resist rev	CYP2C19 inhib	CYP2C9 inh	MRP1 act	CYP2C9 activ
COCCN(C(=O)c1csnn1)C(C(=O)NC(C)(C)C)c1cccc(OC)c1 (stereo unspecified)	0.9	12	15	12	-1	0.9
CC(C)(C)c1ccc(/C=N/NC(=O)Cc2c[nH]c3ccccc23)cc1	0.7	·	28	74*	-7	0.3
N#Cc1ccc(CSc2nnc(Cc3cccs3)n2Cc2ccco2)cc1	0.1	4	93*	66*	-5	0.3
CCOC(=O)CC1C(=O)NCCN1Cc1cccc(OC)c1 (stereo unspecified)	0.7	-17	35	75*	-2	0.2
Cc1csc(SCC(=O)Nc2ccc(Cl)cn2)n1	0.1	-2	86*	59*	0	0.4
O=C(NCCc1ccccn1)C(F)(F)C(F)(F)C(F)(F)C(F)(F)C(F)(F)C(F)F	·	·	·	·	-1	·
Cn1cccc1Cc1nnc(SCC(=O)NCc2ccco2)n1CCc1ccccc1	0.4	10	58*	44	-3	0.6
Cc1ccc(S(=O)(=O)N2CCCC2C(=O)Nc2cc(C)on2)cc1 (stereo unspecified)	1	-12	2	-39	-2	1.4
O=C(CN1CCC(C(=O)c2ccc(F)cc2)CC1)Nc1ccccc1	0.6	-16	37	57*	-4	0.4
CSC1=C(C#N)C(c2ccccc2Cl)C2=C(CCCC2=O)N1 (stereo unspecified)	0.9	5	5	30	·	0.7
CCOCCCN(Cc1ccco1)C(=O)c1cc2c(=O)[nH]c3ccc(C)cc3c2s1	0.8	-27	19	21	-5	0.8
Cc1oc(-c2ccc(Cl)cc2)nc1CN1CCC(C(=O)N2CCN(c3ccccn3)CC2)CC1	·	-11	·	·	·	·
Cc1cc(C)c(S(=O)(=O)Nc2nnc(C)s2)c(C)c1	1	6	-2	86*	0	0.1
CCN(CC)c1ccc(NC(=O)CN2CCN(c3ccccc3F)CC2)cc1	0.4	·	55*	46	-1	0.5
CC1(C)Cc2c(sc3nnn(Cc4ccccc4)c(=O)c23)CO1	·	·	·	·	3	·
Cc1cccc(N2C(=N)SCC2=O)c1C	·	·	·	·	-2	·
O=C(/C=C/c1cccc(Cl)c1)NCCc1ccccc1	·	·	·	·	0	·
COc1cc(/C=N\NC(=O)c2ccc(Cn3nc([N+](=O)[O-])c(Cl)c3C)o2)ccc1O	0.3	·	65*	24	-3	0.8
COc1ccc(NC(=O)C2CSC3c4ccccc4C(=O)N23)cc1 (stereo unspecified)	0.3	5	70*	60*	0	0.4
Cc1ccccc1C(=O)Oc1ccc(Br)cc1C(=S)N1CCCC1	0.5	·	52*	41	-4	0.6
COc1ccccc1Oc1nc(-c2ccccc2)cc(C)c1S(C)(=O)=O	0.9	-5	10	12	-5	0.9
COc1ccc(-n2c(-c3ccc(F)cc3)cnc2SCC(=O)NCc2ccco2)cc1	0.1	2	92*	94*	-4	0.1
COc1cccc(S(=O)(=O)Nc2cccc(C(=O)N3CCCCCC3)c2)c1	·	·	·	·	-3	·
COc1ccc(S(=O)(=O)N2CCN(CC(=O)Nc3cc(C(F)(F)F)ccc3Cl)CC2)cc1	·	-11	·	·	-3	·
CCN(CC)S(=O)(=O)c1ccc(NC(=O)COC(=O)CN2C(=O)c3ccccc3C2=O)cc1	0.7	·	33	81*	1	0.2
COc1ccc(NC(=O)CSc2nnc(Cn3c(=O)sc4ccccc43)n2C)c(OC)c1	·	7	·	·	-2	·

Screening results (PubChem BioAssay)
